# Assay outcomes: PubChem BioAssay, several laboratories
# ERa SRC1 pot = enhancers of ERα–SRC-1 coactivator binding, primary screen, biochemical, TR-FRET, ERα LBD, low estradiol | TR-FRET ERalpha-LBD/SRC-Cy5 coactivator binding, 2 h; 100 = basal binding, no effect | coactivator binding (% of control), % at 25.6 µM | 1.3% of 86,000 active | AID 639, 2007; in the data active = activity above about 200%;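 note: binding measured in presence of low estradiol as agonist stimulus; 0% = peptide alone without receptor and 100% = receptor with peptide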
# Target sequence (P03372 whole entry, looked up, the tested form may be a part): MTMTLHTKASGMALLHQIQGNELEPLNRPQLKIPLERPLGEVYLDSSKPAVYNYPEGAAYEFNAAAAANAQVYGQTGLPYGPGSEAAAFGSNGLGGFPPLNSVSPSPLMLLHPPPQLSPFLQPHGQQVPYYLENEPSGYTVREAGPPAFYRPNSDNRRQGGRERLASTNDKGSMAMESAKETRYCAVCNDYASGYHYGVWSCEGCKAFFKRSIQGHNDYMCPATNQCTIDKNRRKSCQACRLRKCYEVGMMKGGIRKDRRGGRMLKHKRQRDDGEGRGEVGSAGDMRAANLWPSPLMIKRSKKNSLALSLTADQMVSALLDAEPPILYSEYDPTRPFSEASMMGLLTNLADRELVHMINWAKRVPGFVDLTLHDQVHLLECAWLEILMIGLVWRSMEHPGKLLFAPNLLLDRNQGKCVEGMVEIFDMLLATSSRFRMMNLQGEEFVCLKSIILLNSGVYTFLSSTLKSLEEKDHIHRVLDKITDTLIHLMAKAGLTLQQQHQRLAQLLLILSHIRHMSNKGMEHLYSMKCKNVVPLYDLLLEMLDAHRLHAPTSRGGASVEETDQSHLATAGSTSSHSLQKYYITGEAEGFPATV
# E-sel TNF inh = E-selectin induction blockers in HUVEC – imaging, immunofluorescence, high content, primary screen. HUVEC TNFa-induced E-selectin immunofluorescence. inhibition, % at 2 µM. 0.71% of 120,000 active. AID 1246, 2008;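 active = inhibition above the batch mean plus 3 SD, and confirmed as a hit on visual image review, cut at about 43% in these data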;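 note: 0% = TNF-stimulated DMSO wells and 100% = unstimulated control wells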
# ERa coact inh = ERα–SRC-1 coactivator interaction inhibitors, primary screen, biochemical, TR-FRET, ERα LBD, estradiol-bound; Estrogen receptor (Homo sapiens), P03372; TR-FRET ER-alpha LBD / SRC-1 peptide; inhibition, % at 25.6 µM; 1.7% of 86,000 active; in the data active = inhibition above about 50%;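 note: 0% = receptor plus peptide control and 100% = peptide only without receptor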
# cytoskel mod = modifiers of F-actin cytoskeleton organization, primary screen, imaging, HUVEC, phalloidin staining, high-content imaging. HUVEC TNFa F-actin phalloidin imaging. inhibition, % at 2 µM. 0.18% of 91,000 active. AID 836, 2007;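 active = inhibition above the batch mean plus 3 SD and confirmed as a hit by visual image inspection, cut at about 30% in these data, passing the limit was not always enough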
# ERb SRC1 inh = inhibitors of ERβ-SRC1 coactivator interaction, primary screen, biochemical, TR-FRET, ERβ LBD, SRC-1 peptide | TR-FRET ER-beta LBD / SRC1-Cy5 peptide binding; receptor agonist-loaded with 1 µM estradiol | inhibition, % at 25.6 µM | 1.3% of 86,000 active | AID 633, 2007;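 active = compounds whose percent inhibition of the receptor-coactivator binding signal exceeds about 50% in the single-dose screen, limit read from the data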;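 note: 0% = receptor plus peptide wells without compound and 100% = peptide-only wells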
# Calb biofilm kill = clotrimazole potentiators killing Candida biofilms, primary screen, with clotrimazole, Alamar Blue. C. albicans biofilm + clotrimazole. inhibition, % at 6 µM. 0.14% of 85,000 active;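 active = inhibition above 20%; inactive = inhibition below 20%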;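 note: preformed 24 hr biofilms exposed to compound for 48 hr; 0% = biofilm without compound and 100% = blank killed by clotrimazole plus chlorhexidine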
# Active calls of the source: *; x = no result shown; [ ] = remark or other dose. An excerpt weighted towards active compounds, which were near 2.9% of everything screened.
SMILES,ERa SRC1 pot,E-sel TNF inh,ERa coact inh,cytoskel mod,ERb SRC1 inh,Calb biofilm kill
O=C(NCCO)C(O)C(O)C(=O)NCCO (stereo not given),x,4.8,x,x,x,x
Cn1cnc2cc(NC(=O)c3ccco3)ccc21,100.2,-10.2,-29.5,50.0,-15.0,8.8
O=C(CCCn1c(=S)[nH]c2cc3c(cc2c1=O)OCO3)N1CCN(c2ccc(Cl)cc2)CC1,73.5,43.5,66.0*,-15.1,27.4,7.0
O=C(CCn1nnc2ccccc21)Nc1nnc(COc2ccc(F)cc2)s1,113.0,10.6,-4.2,-8.9,-2.5,-0.6
CC(C)c1nc2sc3c(NCc4ccco4)ncnc3c2c2c1COC(C)(C)C2,138.1,x,53.8*[fluorescence artefact?],-2.9,41.3,-3.8
COc1ccc(N=c2oc3cc(O)ccc3cc2C(=O)NCC2CCCO2)c(OC)c1 (stereo not given),104.5,-1.4,11.3,-22.5,15.0,7.8
COc1ccc(CC(=O)OCc2cc3cccc(C)c3[nH]c2=O)cc1,131.4,x,-1.5,-9.7,8.1,7.5
COc1ccc(C(C#N)N2CCCCCC2)cc1OC (stereo not given),96.0,16.8,-11.8,8.6,-17.1,7.1
CCc1ccc(-n2nc3ccc(NC(=O)c4ccc5c(c4)OCO5)cc3n2)cc1,362.4*[fluorescence artefact?],-4.8,37.0,-15.9,14.3,2.9
CCCc1ccc(Oc2cc(N3CCOCC3)nc(-c3ccccc3)n2)cc1,x,3.4,x,-4.0,x,x
Cc1ccc(-n2c(=O)c3c4c(sc3n(Cc3cc(=O)n5ccccc5n3)c2=O)CCC4)cc1C,x,89.8*,x,x,x,x
O=C(c1cc(-c2cccs2)nc2ccccc12)N1CCN(S(=O)(=O)c2cccc(F)c2)CC1,126.3,7.6,7.8,3.7,3.0,8.4
CCOC(=O)CCn1cc(F)c(=O)n(Cc2ccccc2)c1=O,238.1*[fluorescence artefact?],3.6,-5.1,25.1,1.9,5.7
O=C(c1ccccc1F)N1CCN(c2ccccc2F)CC1,105.5,90.8*,-8.8,x,-3.3,-5.7
COc1ccc(C(=O)CSc2nnc(-c3ccc(S(=O)(=O)N4CCOCC4)cc3)o2)cc1,470.0*[fluorescence artefact?],-19.1,-5.8,2.9,18.1,0.7
CCS(=O)(=O)N1Cc2ccccc2CC1C(=O)N1CCN(c2ccccc2)CC1 (stereo not given),222.6*[fluorescence artefact?],-4.5,14.0,15.9,2.8,x
O=C(Nc1ccc2nn(-c3ccccc3)nc2c1)c1ccc2c(c1)OCCO2,98.0,15.0,26.6,2.8,19.8,4.7
COc1ccc(-n2nnnc2SCC(=O)Nc2ccc3c(c2)OCCO3)cc1OC,210.0*,3.1,35.8,13.4,24.1,6.8
COCCNC(=O)C(c1ccc(F)cc1)N(CC1CCCO1)C(=O)CCC(=O)Nc1ccccn1 (stereo not given),94.9,69.1*,-23.8,-1.3,-13.8,-4.0
COc1ccc(-c2nnc(SCC(=O)c3[nH]c(C)c(C(C)=O)c3C)o2)cc1,274.9*,-6.9,21.9,0.5,31.6,6.2
CCOC(=O)N1CCc2c(sc(NC(=O)c3ccc(S(=O)(=O)N4CCCC4)cc3)c2C#N)C1,245.4*,-22.1,34.2,x,21.5,19.5
CCC(=O)Nc1cccc(NC(C)=O)c1,26.9,-11.8,84.2*[fluorescence artefact?],10.6,78.4*,0.9
COc1ccc(OCC(=O)OCCN2C(=O)c3ccccc3C2=O)cc1,115.9,-10.6,59.2*[fluorescence artefact?],12.5,42.2,1.0
O=C(Nc1nnc(C2CC2)s1)c1cc(-c2ccccc2)nn1-c1ccccc1,117.7,97.3*,-5.7,x,-2.6,5.8
O=C(c1ccccc1)N1CCN(c2ccccc2F)CC1,114.1,70.7*,-15.6,3.2,2.7,-2.9
SMILES,ERa SRC1 pot,E-sel TNF inh,ERa coact inh,cytoskel mod,ERb SRC1 inh,Calb biofilm kill
O=C(CO/N=C/c1ccccc1O)N1CCc2ccccc21,x,18.0,x,x,x,x
O=C1CC(N(Cc2ccco2)C(=O)Nc2ccc(F)cc2)C(=O)N1c1ccc(F)cc1 (stereo not given),99.6,-12.9,-7.7,-15.2,-0.6,1.9
COc1ccc(N/C(=C(/C(Cl)=C(Cl)Cl)[N+](=O)[O-])n2nnc3ccccc32)cc1OC,64.6,-3.8,1.8,x,22.9,-1.8
COc1ccc(Cc2noc(CN(C)CC(O)c3ccccc3)n2)cc1OC (stereo not given),x,-3.1,x,x,x,x
CCc1ccc(C(C(=O)NC2CCCCC2)N(C(=O)CNC(=O)c2ccco2)c2cccnc2)cc1 (stereo not given),95.0,0.9,-3.3,-6.6,-2.4,8.1
O=c1[nH]c2cc3c(cc2cc1C(c1nnnn1Cc1ccccc1)N1CCN2CCCC2C1)OCCO3 (stereo not given),129.1,6.2,72.5*[fluorescence artefact?],26.3,43.5,6.3
COc1ccc(/C=c2/sc3nc(-c4ccccc4)c(-c4ccccc4)n3c2=O)cc1,x,-4.6,x,x,x,x
COc1cccc(N=Cc2c[nH][nH]c2=O)c1,x,-22.3,x,8.0,x,x
COc1ccc(OCC(=O)N/N=C/C=C/c2ccccc2)cc1,x,4.7,x,x,x,x
N#Cc1c(SCc2nc3ccccc3[nH]2)nc2c(c1C(F)(F)F)CCC2,99.1,6.2,0.5,-5.5,-3.2,4.4
O=C(CSc1ncccc1-c1nc2ccccc2[nH]1)N1CCN(c2ccccc2F)CC1,223.4*,-9.2,-8.9,24.5,4.1,4.1
CCCCCc1nc2ccccc2c(=O)n1NC(=O)c1c(O)c2cccc3c2n(c1=O)CCC3,92.6,71.5*,-0.6,-17.1,-0.1,3.9
O=C(Nc1ccc(O)cc1C(=O)O)c1ccc2c(c1)C(=O)N(Cc1ccco1)C2=O,34.0,-28.0,49.3,4.3,54.2*,3.5
CSc1nnc(-c2sc3cc(C(F)(F)F)cnc3c2-c2cccnc2)n1C,102.3,18.3,2.7,-4.9,-8.0,54.4*
CC1(C)CC(=O)C/C(=N\NC(=O)CCc2ccc(S(=O)(=O)N3CCOCC3)cc2)C1,x,-25.1,x,x,x,x
O=c1cc(CSc2nnnn2-c2ccccc2)nc(Nc2ccc(F)cc2)[nH]1,372.9*,x,52.7*,-24.7,32.1,-1.1
O=C(Nc1ccccc1C(=O)O)c1ccc2ccccc2n1,94.3,-12.4,1.4,7.2,90.7*[fluorescence artefact?],11.9
CCCc1[nH]nc2c1C(c1ccccc1OCC)C(C#N)=C(N)O2 (stereo not given),85.3,7.1,3.9,-12.7,3.1,0.7
COc1ccc(NC(=O)COC(=O)c2c3c(nc4ccccc24)CCCC3)cc1Cl,x,-0.3,x,-2.9,x,x
Cc1ccc(Cn2c(=O)cc(C(=O)O)c3ccccc32)cc1,x,13.0,x,-11.7,x,x
O=C1CCC(=O)N1c1ccccc1-c1ccccc1,117.5,x,-4.1,19.7,0.2,1.9
COc1ccc(-c2cc3ncc(C(C)=O)c(C)n3n2)cc1,x,-2.2,x,x,x,x
COc1ccc(CCNC(=O)c2ccc(-c3ccc([N+](=O)[O-])cc3)o2)cc1OC,x,-55.5,x,x,x,x
CCOC(=O)C1=C(CSc2nc(C)ccc2C#N)OC(N)=C(C#N)C1c1cccc(OC)c1OC (stereo not given),114.0,5.0,-8.4,13.2,-8.5,8.8
O=C(Nc1ccccc1C(=O)O)c1ccccc1,79.7,-33.2,39.5,x,50.6*,5.9
COc1cc(C(=O)Nc2cc(C)ccn2)cc(OC)c1OC,89.5,-5.0,-6.2,-2.0,4.5,7.0
